SMILES strings stand for the structures. The whole screen tested about 69,000 compounds, of which about 8,600 (12%) showed an effect of 50% or more. The sample as a whole holds a higher share of strong results than the screen did.

The assay relates to Plasmodium berghei. The assay is described as follows: Screen against P. berghei liver stage (PbLuc), transformed with Luciferase, at 10uM. It counts as functional, HepG2. The settings on record: tested at 10 uM.
With `Cc1cnn(CC2CCCCN2C(=O)c2cnc3n[nH]c(C)c3c2)c1` (stereo unspecified), the INHIBITION amounted to -14%.
As for `O=c1[nH]ncc(NCCOc2cccc(Br)c2)c1Cl`, the INHIBITION is given as 15.6%.
In the case of `N#Cc1ccc(C(=O)N(Cc2ccncc2)C2CC2)cc1` it was -19.4%; in that of `Cc1nc(NC(=O)c2c(-n3cnnn3)sc3c2CCC3)sc1C`, 93.7%.
In the case of `COc1ccc(N(C(=O)c2ccccn2)C(C)C)cc1F` it was 50.8%; in that of `Cc1nn(C)cc1S(=O)(=O)N(CCc1ccccc1)Cc1ccn(C)n1`, 26.75%.
In the case of `Cc1nnc(CN(C)C2CCN(c3cccc(-c4cscn4)c3)CC2)o1` it was 23.5%; in that of `COCC(=O)N1CCCC2(CCN(c3ccccc3)C2=O)C1` (stereo unspecified), 71.9%.
With `Cc1cnn(Cc2cccc(OCC(N)=O)c2)c1`, the INHIBITION amounted to 40.7%.
As for `Cc1cccc(CN2CC[C@H]3C[C@@H](C)O[C@@H]3C2)n1`, the figure is 76.5%; as for `Cc1c(NC(=O)c2ccc(Br)cc2)c(C(=O)N(C)C)nn1C`, 17.6%; as for `CCOCCCn1c(NC(=O)c2cnn(C)c2)nc2ccccc21`, -4.73%.
For the compound `Cc1ncc(Cl)c(C(=O)N2CCCC(n3nc(C)nc3C)C2)n1` (stereo unspecified), the INHIBITION is recorded as 17.265%.
As for `c1nc(N2CCCCC2Cn2cncn2)c2ccsc2n1` (stereo unspecified), the INHIBITION is listed as 45.8%.
As for `CC(C)C(NC(=O)c1ccc(=O)[nH]c1)c1nnc2n1CCNCC2` (stereo unspecified), the figure is 12.6%.
As for `CCCC(C)CN1CCC(n2cc(CCCO)nn2)CC1` (stereo unspecified), the figure is 13.7%.
In the case of `Cc1nc(C)n(CC2CCCN(CCCc3ccccc3)C2)n1` (stereo unspecified) it was 44.3%.
With `CN(C)S(=O)(=O)N1CC[C@]2(C[C@H](Oc3cccnc3)CO2)C1`, the INHIBITION amounted to 0%.
As for `Cc1ccc(C(C(=O)NCc2n[nH]c(N)n2)N(C)C)cc1` (stereo unspecified), the figure is 19.5%; as for `Cc1nn(C)c(Cl)c1C1CCCN1C(=O)c1csnn1` (stereo unspecified), 10%; as for `CC(C)CC(=O)N1CCN(Cc2csc(-c3ncccn3)n2)CC1`, 10.6%.
`Cc1ccc(C(=O)O)cc1-c1cccc2c1CCNC2`: the INHIBITION is given as 15.8%.
`Cc1nc(C(=O)NCc2ccc(N3CCNC(=O)C3)c(F)c2)cs1`: the INHIBITION is given as -11.7%.
In the case of `CCc1cnc(N2C[C@H]3CCCC(N(C)Cc4ccccn4)[C@H]3C2)nc1` (stereo partly specified) it was 33.1%.
As for `Cc1c(C)n(-c2ccccn2)c2nc3c(c(N)c12)CCCCC3`, the figure is 32.2%.
As for `CC1=C(C#N)C(=O)N(C)C(=O)/C1=C\C1=Cc2ccccc2OC1`, the INHIBITION turned out to be 92.5%.
As for `CNC(=O)C(C)(C)N1CCC[C@H]1C(=O)NCCN(C)C`, the figure is 49.4%; as for `CCNc1ncc(C(=O)N2Cc3nc(C)[nH]c(=O)c3C2)cn1`, 6.94%; as for `CCc1cc(CNC(=O)N2CCN(c3nc(C)c(C)s3)CC2)on1`, 32.4%.
In the case of `N#Cc1cccc(OCCN2CCCC2C(=O)NC2CC2)c1` (stereo unspecified) it was -3.21%.
In the case of `CC(C)NC(=O)N1CCN(C(=O)C(C)C)CC2(CC(=O)N(C)C2)C1` (stereo unspecified) it was 22.2%; in that of `CC(C)CC(=O)NCCCc1cc(N)n(-c2ccccc2)n1`, 16.6%.
As for `N#Cc1ccc(OCCN2CCn3c(nnc3C3CC3)C2)cc1`, the INHIBITION worked out at 11.2%.
As for `COCCN(C)C[C@@H]1CN(C(=O)c2cccc(C(F)(F)F)c2)C[C@@H]1CO`, the figure is 23.5%; as for `Cc1cccc(-c2cc(C(=O)O)sn2)c1`, -12.1%; as for `NCC1Cc2cccc(-c3nccc(N4CCC(O)CC4)n3)c2O1` (stereo unspecified), 92.1%.
In the case of `CC(=O)Nc1nc(C(=O)NCc2ccc(N3CCOCC3)nc2)cs1` it was 19.4%.
For `Cc1ccc(CN2CCc3onc(C(=O)Nc4cccnc4)c3C2)o1`, the INHIBITION was -12.2%.
In the case of `Cc1c(Cn2ccnc2-c2cc(CN(C)C)cs2)cnn1C`, the INHIBITION was 23.5%.
As for `Cc1nccn1CCCC(=O)N1CCC(N(C)c2cccnn2)CC1`, the figure is 12.7%; as for `O=C(c1cc(F)ccc1O)N1CCN(C2CCSC2)CC1` (stereo unspecified), -75.7%.
As for `COCC(=O)N(C)Cc1cccc(Cl)c1`, the figure is 15%; as for `Cc1ccccc1CSc1ncccc1C(=O)N(C)C`, -13.2%.
As to `CCn1cc(CN2CCCC(CO)(CCc3ccccc3)C2)c(C)n1` (stereo unspecified), the INHIBITION is given as 53.1%.
Take `Cc1cc(NS(=O)(=O)c2ccccc2F)ccc1-n1cccc1C(=O)O`: the INHIBITION was -19.7%.
For `CNC(=O)NC(=O)C(NCc1cccs1)c1ccccc1` (stereo unspecified), the INHIBITION turned out to be 64.7%.
For the compound `CC(C)n1ccnc1CN1CCOC(CC2CCCCC2)C1` (stereo unspecified), the INHIBITION was 50%.
As for `CS(=O)(=O)NCCC1CCCCN1C(=O)NCCc1ccccc1` (stereo unspecified), the figure is 28.3%; as for `COc1cc(Cl)ccc1C(=O)NCC(=O)Nc1nccs1`, -176%.
As for `COc1ccc(-c2ccc(C(=O)N3CCOCC3CC(N)=O)o2)cc1` (stereo unspecified), the figure is -71.5%; as for `CNC(=O)NC(=O)CN1CCN(CC2CC2)c2ccccc21`, 46.4%; as for `COCCN1CCCn2cnc(CNC(=O)N(C)C)c2C1`, 29.8%.
Take `CSC1=Nc2c(cnn2-c2cccc(Cl)c2)C2=NCCCN12`: the INHIBITION was found to be 79.7%.
In the case of `COc1ccc(C(N)=O)cc1NCc1nc(-c2cccs2)oc1C` it was 68%.
In the case of `CCc1n[nH]c(C2CN(C(=O)c3csnn3)CCO2)n1` (stereo unspecified) it was 40.4%.
As to `Oc1nc(N2CCCC2)nc2c1CCN(Cc1cccnc1)CC2`, the INHIBITION is on record as 24.8%.
As for `COc1cc(C)c(C)cc1S(=O)(=O)N(C)CC(=O)Nc1ccon1`, the figure is 27.4%; as for `CC(C)c1cc(C2CCN(C(=O)Cn3cncn3)CC2)[nH]n1`, 17%; as for `CC1=N[C@@]2(CC[C@@H]3CN(CC(C)C)C[C@@H]32)C(=O)N1C`, 18.5%.
For the compound `Cc1ccc(C(=O)N2C[C@@H](OCc3cccnc3)[C@H]3OCCC[C@H]32)o1`, the INHIBITION was found to be 10.6%.
As for `Cc1noc(C)c1CN1CCN(C(=O)C(C(C)C)n2cncn2)CC1` (stereo unspecified), the figure is 7.44%; as for `CCN(C)CC(C)Cn1cnc(-c2ccccc2)c1C` (stereo unspecified), -107%.
As for `CCCn1nc2c(cc1=O)CN(Cc1nc(C)c(C)o1)CC2`, the INHIBITION was 14.1%.
In the case of `Cc1cc(NC(=O)CN2CCN(c3nccs3)C(C)C2)no1` (stereo unspecified) it was 19.2%; in that of `CC(=O)NCc1noc2c1CN(Cc1ccsc1)CC2`, 64.5%.
`Cn1ccc2c(C(=O)NCCCN3CCCC3)cccc21`: the INHIBITION amounted to 55.9%.
As for `CCC1=NC2(CCC(C(=O)Nc3ccc(F)cc3)CC2)C(=O)N1C` (stereo unspecified), the figure is 42.4%.
In the case of `CCc1nc(C2CCCN2C(=O)CCc2nc(C3CC3)no2)no1` (stereo unspecified) it was -9.19%; in that of `CC(=O)N(C)Cc1cccc(NC(=O)CCCc2nc(C(C)C)no2)c1`, -32.9%; in that of `c1cc(CN2CCC3(CCOCC3COCC3CC3)CC2)ccn1` (stereo unspecified), -20.8%.
As for `OCC1CCCN1c1cc(NCCc2ccccn2)ncn1` (stereo unspecified), the figure is 64.1%; as for `Cc1ccc(Nc2nccc(C3CCCN(CC(=O)N(C)C)C3)n2)nc1` (stereo unspecified), 79.6%; as for `Cc1cc(F)ccc1CN1CCCC(O)(CN2CCCC2)C1` (stereo unspecified), 55%.
With `CC1CCN(C(=O)[C@H]2CC[C@@H]3[C@@H](CCN3Cc3nccs3)O2)CC1`, the INHIBITION was 39.5%.
In the case of `Cc1cc(C2CCCN2Cc2cc(=O)n(C)c(=O)n2C)no1` (stereo unspecified) it was -10.3%; in that of `O=C([C@@H]1COC[C@H]2CN(c3ccncn3)C[C@H]21)N1CCCC1`, -10.3%; in that of `Cc1cnn(CC2CCCN2c2ncnc3c2CCC3)c1` (stereo unspecified), -2.94%.
As for `Cc1nc(C(=O)N2CCOC(c3nc(C(C)C)n[nH]3)C2)c[nH]1` (stereo unspecified), the figure is -16%.
Consider `CCc1noc(C2CCCCN2C(=O)c2ccc(C)o2)n1` (stereo unspecified), for which the INHIBITION is listed as 45.8%.
As for `CCN1CCc2cc(C(=O)N(C)C)c(NCC3CC3)nc2CC1`, the figure is 37.2%; as for `COCc1ccccc1C(=O)N(C)Cc1ncc(C)c(OC)c1C`, 50.1%; as for `Cc1ccc(NC(=O)CN(C)C(=O)c2ccc(-n3cccc3)nc2)nc1`, 68.9%.
As to `COc1cccc(OC)c1-c1ccnc2cc(CC(=O)NC(C)C)nn12`, the INHIBITION is reported as 54.5%.
In the case of `CC(C)c1ccc(CC(=O)N2CCCC3(CN(C)C(=O)O3)C2)cc1` (stereo unspecified) it was 24.3%; in that of `O=C(Nc1cccc(F)c1)C1=NOC2(CCNCC2)C1`, -2.41%.
For the compound `Cc1nccnc1C1CCN(C(=O)C(C)C)CC1`, the INHIBITION is on record as 29.35%.
In the case of `CC(C)OC(=O)N1C[C@@H]2CC[C@H]1CN(C(=O)c1ccccc1)C2` it was -63.6%.
As for `COCCN(C)C[C@@H]1CN(C(=O)c2ccc(C)c(Cl)c2)C[C@@H]1CO`, the figure is 13.1%; as for `c1cc(-c2nc(CN3CCc4c(ncn4C4CC4)C3)cs2)cs1`, 22.6%.
In the case of `CC(=O)c1ccc(S(=O)(=O)NCC2CCN(c3cnccn3)CC2)cc1` it was 35%; in that of `CCN(Cc1nc(COC)no1)Cc1cc2ccc(F)cc2[nH]c1=O`, 0.546%.
In the case of `CC1(C)OCC(CNC(=O)c2cnn(-c3cccc(Cl)c3Cl)c2N)O1` (stereo unspecified), the INHIBITION is listed as -101%.
As for `CC(C)CN1CC(C(=O)NCc2ccnc(-n3cccn3)c2)CC1=O` (stereo unspecified), the figure is 27.357%; as for `CCn1c(C2CCCN(Cc3cc(C)cc(C)c3)C2)nn(C)c1=O` (stereo unspecified), -17.8%.
Consider `O=C(CCN1C(=O)CCC1=O)NCC1(c2c(F)cccc2F)CCCC1`, for which the INHIBITION is 25.6%.
In the case of `CNc1ncccc1CN1CCCCC1c1ccnc(N)n1` (stereo unspecified) it was 32.3%; in that of `O=C(Cc1ccc2c(c1)CCC2)N1CCN(c2cnccn2)CC1`, -46.4%; in that of `C/C=C(\C)CN1C[C@@H](NC(=O)c2ccc(O)c(Cl)c2)C[C@H]1C(=O)NCC`, 22.4%.
In the case of `CCc1ccccc1OCCN1C[C@@H](NS(C)(=O)=O)[C@H](C(C)C)C1` it was 57.3%.
As for `CCN(CC)C(=O)CN1CCC2(C=Cc3cc(Cl)c(C)cc3O2)CC1`, the figure is 78.9%.
Regarding `O=C(CC1Cn2ncnc2NC1=O)Nc1ccccc1` (stereo unspecified), the INHIBITION was -46.2%.
As for `O=C(O)COCC(=O)NC1CC2(CCCCC2)Oc2ccccc21` (stereo unspecified), the figure is 3.91%; as for `Cc1cc(C)c(CNC(=O)NCc2ccc3c(c2)OCCO3)c(=O)[nH]1`, -54.6%; as for `CC(C)NC(=O)C1(CC2CC(c3ccc(F)cc3)=NO2)CCNCC1` (stereo unspecified), 65.7%.
On to `COc1ccc(CN2CCC=C(C(C)NC(C)=O)C2)cc1` (stereo unspecified), for which the INHIBITION was 83.2%.
As for `O=C(Nc1ccc2c(ccn2CCN2CCOCC2)c1)c1ccccn1`, the figure is -4.15%.

The values above are taken from ChEMBL document CHEMBL4513216, “Probing the Open Global Health Chemical Diversity Library for Multistage-Active Starting Points for Next-Generation Antimalarials” (ACS Infect Dis, 2020).
